We go through 2 compounds from PubChem BioAssay (EPA / NIEHS).

“And” between values parts separate entries of the source, which are not always exact repeats. Identical values can stand only once. Records with an inconclusive call do not appear. More than one record can exist for a structure, and the calls need not agree. The source made the active and inactive calls. How the source made its calls, unless noted: active means hit-call score of the fitted dose curve at least 0.9, where 1 is the maximum; inconclusive means response in the unintended direction; inactive means score below 0.9.

Read-out in test [1]: Transforming Growth Factor (TGFB1), TGFB1 (gene 7040)
The experiment in a line: LTEA_HepaRG_TGFB1: Life Technologies and Expression Analysis (LTEA) Assay for Transforming Growth Factor (TGFB1) Transporter using HepaRG (AID 2283533; active means hit-call score of the fitted dose curve at least 0.9, where 1 is the maximum; inactive means score below 0.9). The conditions noted are these: mRNA level, 48 h; actives raise or lower the signal. The gist of the method:
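Differentiated human HepaRG cells in serum-free induction medium were exposed in duplicate for 48 h to eight concentrations (top 100 uM, half-log steps, 0.5% DMSO). TGFB1 mRNA was quantified by qRT-PCR, normalized to ACTB, GAPDH, POLR2A, and fitted bidirectionally against DMSO.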

Read-out in the next test: TIMP1, TIMP1 (gene 7076)
The experiment in a line: LTEA_HepaRG_TIMP1: Life Technologies and Expression Analysis (LTEA) Assay for TIMP1 using HepaRG (AID 2283534; active means hit-call score of the fitted dose curve at least 0.9, where 1 is the maximum; inactive means score below 0.9). The conditions noted are these: mRNA level, 48 h; actives raise or lower the signal. The gist of the method: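 Differentiated human HepaRG cells in serum-free induction medium were exposed 48 h to chemicals (8 half-log concentrations, top 100 uM, 0.5% DMSO). TIMP1 mRNA was quantified by TaqMan qRT-PCR, normalized to ACTB/GAPDH/POLR2A; bidirectional fit versus DMSO.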

Read-out in test [2]: Tumor necrosis factor receptor 1 (TNFRSF1A), TNFRSF1A (gene 7132)
The experiment in a line: LTEA_HepaRG_TNFRSF1A: Life Technologies and Expression Analysis (LTEA) Assay for Tumor necrosis factor receptor 1 (TNFRSF1A) using HepaRG (AID 2283535; active means hit-call score of the fitted dose curve at least 0.9, where 1 is the maximum; inactive means score below 0.9). The conditions noted are these: mRNA level, 48 h; actives raise or lower the signal. The gist of the method:
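Differentiated human HepaRG cells were exposed in duplicate for 48 h in serum-free induction medium to eight concentrations (top 100 uM, half-log steps, 0.5% DMSO). TNFRSF1A mRNA was quantified by qRT-PCR, normalized to ACTB, GAPDH and POLR2A, then fitted bidirectionally against DMSO.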

Read-out in test [3]: Thyroid Hormone Responsive (THRSP), THRSP (gene 7069)
The test is described as follows: LTEA_HepaRG_THRSP: Life Technologies and Expression Analysis (LTEA) Assay for Thyroid Hormone Responsive (THRSP) using HepaRG (AID 2283536; active means hit-call score of the fitted dose curve at least 0.9, where 1 is the maximum; inactive means score below 0.9). The conditions noted are these: mRNA level, 48 h; actives raise or lower the signal. The gist of the method: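 THRSP transcript quantified by Fluidigm qRT-PCR against three housekeeping genes after 48 h chemical exposure of HepaRG cells in serum-free induction medium; eight-point half-log series, top 100 uM, 0.5% DMSO vehicle, duplicate wells.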

Read-out in test [4]: Cellular tumor antigen p53 (Homo sapiens) (UniProt P04637)
The experiment in a line: LTEA_HepaRG_TP53: Life Technologies and Expression Analysis (LTEA) Assay for Tumor Protein P53 (TP53) using HepaRG (AID 2283537; active means hit-call score of the fitted dose curve at least 0.9, where 1 is the maximum; inactive means score below 0.9). The conditions noted are these: mRNA level, 48 h; actives raise or lower the signal. The gist of the method: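 Differentiated HepaRG cells in serum-free induction medium exposed 48 h in duplicate to 8 half-log concentrations, top 100 uM, 0.5% DMSO. TP53 mRNA by TaqMan qRT-PCR (Fluidigm), normalized to ACTB, GAPDH, POLR2A; fitted bidirectionally versus DMSO.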

Read-out in test [5]: UDP glucuronosyltransferase (UGT1A1), UGT1A1 (gene 54658)
The test is described as follows: LTEA_HepaRG_UGT1A1: Life Technologies and Expression Analysis (LTEA) Assay for UDP glucuronosyltransferase (UGT1A1) using HepaRG (AID 2283538; active means hit-call score of the fitted dose curve at least 0.9, where 1 is the maximum; inactive means score below 0.9). The conditions noted are these: mRNA level, 48 h; actives raise or lower the signal. In a few lines: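 UGT1A1 transcript level, measured by qRT-PCR with three housekeeping genes for normalization, after 48 h treatment of human HepaRG cells (0.5% DMSO, duplicates, up to 100 uM, half-log steps, 8 points). Curves fit both directions against DMSO baseline.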

Read-out in test [6]: X-box binding protein 1 (XBP1), XBP1 (gene 7494)
The test is described as follows: LTEA_HepaRG_XBP1: Life Technologies and Expression Analysis (LTEA) Assay for X-box binding protein 1 (XBP1) using HepaRG (AID 2283540; active means hit-call score of the fitted dose curve at least 0.9, where 1 is the maximum; inactive means score below 0.9). The conditions noted are these: mRNA level, 48 h; actives raise or lower the signal. In a few lines: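 Differentiated human HepaRG cells in serum-free induction medium were exposed in duplicate for 48 h to eight half-log concentrations up to 100 uM in 0.5% DMSO. XBP1 mRNA was quantified by qRT-PCR, normalised to ACTB, GAPDH and POLR2A, with bidirectional fitting against DMSO.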

The nature of test [7]: LTEA_HepaRG_LDH_cytotoxicity: Cytotoxicity Assessment in the Life Technologies and Expression Analysis (LTEA) Assay (AID 2283563).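 On AC50: LDH activity released into spent culture medium as a marker of cell death.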 The gist of the method: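 Differentiated human HepaRG cells, plated 48 h beforehand, were switched to serum-free induction medium and exposed for 48 h to eight half-log concentrations (top 100 uM) in 0.5% DMSO. LDH was measured in spent medium; activity was fitted relative to DMSO vehicle.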

Test [8] can be described thus: TOX21_p53_BLA_p2_viability: Viability Assessment in the Tox21 HCT-116 p53 Agonism Beta-lactamase Assay, Phase 2 (AID 2283591).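 Further: compound exposure lasted 16 h at 37 °C; actives lower the ATP signal meaning cytotoxicity.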 In a few lines: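 Cytotoxicity readout: CellTiter-Glo ATP luminescence, 30 min at room temperature, after the beta-lactamase read. Cells were HCT116 exposed 16 h at 37C to compounds pin-transferred at 217-fold dilution from DMSO stocks.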
Test [9] deals with Cellular tumor antigen p53 (Homo sapiens) (UniProt P04637). The test is described as follows: TOX21_p53_BLA_p2_ratio: Tox21 HCT-116 p53 Agonism Beta-lactamase Assay, Ratio, Phase 2 (AID 2283592). The gist of the method: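 Ratio endpoint: beta-lactamase cleavage of CCF4-AM, blue (460 nm) over green (530 nm). HCT116 reporter line; 16 h treatment, 37C; substrate 2 h RT.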
Cellular tumor antigen p53 (Homo sapiens), sequence (P04637 whole entry, looked up): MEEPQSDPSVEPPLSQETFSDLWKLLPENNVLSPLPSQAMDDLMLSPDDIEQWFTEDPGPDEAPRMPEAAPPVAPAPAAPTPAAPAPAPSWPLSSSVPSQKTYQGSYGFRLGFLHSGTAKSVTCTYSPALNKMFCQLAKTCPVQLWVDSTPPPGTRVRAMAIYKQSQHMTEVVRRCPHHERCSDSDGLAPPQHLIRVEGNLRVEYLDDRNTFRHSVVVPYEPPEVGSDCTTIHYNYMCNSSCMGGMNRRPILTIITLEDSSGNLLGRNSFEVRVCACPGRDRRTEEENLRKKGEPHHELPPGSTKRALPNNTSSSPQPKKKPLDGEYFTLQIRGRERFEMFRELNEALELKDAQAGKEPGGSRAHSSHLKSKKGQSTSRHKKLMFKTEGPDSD
Test [10] in a line: TOX21_p53_BLA_p3_viability: Viability Assessment in the Tox21 HCT-116 p53 Agonism Beta-lactamase Assay, Phase 3 (AID 2283593).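 Further: cells exposed to compound for 16 h before reading.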 The gist of the method:
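Cellular ATP was quantified by CellTiter-Glo luminescence, read after 30 min at room temperature. Beforehand, HCT116 cells (4000/well) received compound 5 h post-seeding, 217-fold diluted from DMSO, then incubated 16 h at 37C.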

The target in test [11] is Cellular tumor antigen p53 (Homo sapiens) (UniProt P04637). The experiment in a line: TOX21_p53_BLA_p3_ratio: Tox21 HCT-116 p53 Agonism Beta-lactamase Assay, Ratio, Phase 3 (AID 2283596). The gist of the method: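 Cells were seeded at 4000/well, rested 5 h at 37C, then dosed with DMSO compound solutions (217-fold dilution) for 16 h. CCF4-AM substrate was loaded for 2 h at room temperature, and the 460/530 nm emission ratio was fitted for gain of signal versus DMSO.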

Test [12] in a line: TOX21_p53_BLA_p4_viability: Viability Assessment in the Tox21 HCT-116 p53 Agonism Beta-lactamase Assay, Phase 4 (AID 2283597).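 Further: hits lower the luminescence signal meaning cytotoxicity.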 The gist of the method:
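Cytotoxicity was inferred from loss of CellTiter-Glo luminescence. HCT116 cells had been dosed with compounds after 5 h plating, incubated 16 h at 37C and 5% CO2, and exposed to the CCF4-AM substrate for 2 h.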

Test [13] has as its target Cellular tumor antigen p53 (Homo sapiens) (UniProt P04637). The experiment in a line: TOX21_p53_BLA_p5_ratio: Tox21 HCT-116 p53 Agonism Beta-lactamase Assay, Ratio, Phase 5 (AID 2283599). The gist of the method:
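Beta-lactamase reporter ratio (blue 460 nm over green 530 nm, 405 nm excitation) after 2 h CCF4-AM loading, in HCT-116 cells exposed 16 h at 37 C to compounds pinned at 217-fold dilution. Increases relative to DMSO baseline scored.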

A short description of test [14]: TOX21_p53_BLA_p5_viability: Viability Assessment in the Tox21 HCT-116 p53 Agonism Beta-lactamase Assay, Phase 5 (AID 2283600). In a few lines: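 Luciferase-coupled ATP quantitation of cells treated for 16 h (37C, 5% CO2) with test chemicals delivered in DMSO via a 217-fold dilution; 4000 cells/well; reagent incubated 30 min at room temperature before luminescence reading.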

In test [15] the target is Cellular tumor antigen p53 (Homo sapiens) (UniProt P04637). The test is described as follows: TOX21_p53_BLA_p4_ratio: Tox21 HCT-116 p53 Agonism Beta-lactamase Assay, Ratio, Phase 4 (AID 2283601). The gist of the method:
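Signal is the blue/green (460nm/530nm) ratio of cleaved versus uncleaved CCF4-AM substrate, read after 2 h substrate loading. Cells were HCT116 carrying the p53-responsive beta-lactamase reporter, dosed 16 h at 37C, 5% CO2; CellTiter-Glo measured in parallel.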

The nature of test [16]: Tanguay_ZF_120hpf_MORT_legacy: (Legacy) Oregon State University Tanguay Lab 120 Hour Post-fertilization zebrafish Assay for Mortality (AID 2283633).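 On AC50: fitted as increase in binary mortality versus DMSO negative control.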 The gist of the method: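 Dechorionated Tropical 5D wild-type zebrafish embryos, one per well from 6 hpf, were statically exposed at 28C in the dark until 120 hpf (0.64% DMSO final). Mortality was scored as present/absent by brightfield microscopy, fitted positively versus DMSO.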

Test [17] can be described thus: ATG_XTT_Cytotoxicity: Cytotoxicity Assessment in the Attagene TRANS-FACTORIAL HepG2 Assay (AID 2283584). In a few lines:
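HepG2 human liver cells, transiently transfected with multiple GAL4-UAS reporter units, were dosed and read at 24 h by XTT as cell number. Loss of signal was fitted relative to DMSO negative control baseline.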

A short description of test [18]: Tanguay_ZF_120hpf_YSE_legacy: (Legacy) Oregon State University Tanguay Lab 120 Hour Post-fertilization zebrafish Assay for Yolk Sac Edema (AID 2283634). The gist of the method:
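Tropical 5D wild-type embryos, dechorionated with pronase at 4 hpf, were exposed singly from 6 hpf to 120 hpf under static, sealed, dark conditions at 28C with 0.64% DMSO final. Yolk sac edema was scored present/absent by brightfield microscopy.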

`N#Cc1c(Cl)c(Cl)c(Cl)c(C#N)c1Cl`: the compound was classed as inactive in [1], in [2], in test [4], in test [5], in [8] and in test [9]. The AC50 was 22.5 µM (active) with TIMP1, TIMP1 (gene 7076); 13.2 µM (active) in [3]; 82.3 µM (active) in test [6]; 50 µM (active) in [7]; 22.5 µM (active) in [8]; 15.7 µM (active) in test [9]. In addition, the half-maximal activity concentration (AC50) is 20.7 µM (active) and 23.1 µM (active) in test [10]; 815 nM (active) and 77.5 µM (active) in [11]; 2.04 µM (active) and 2.82 µM (active) in test [12]; 85.4 µM (active) and 17.1 µM (active) in test [13]; 17.1 µM (active) and 15.8 µM (active) in [14]; 1.11 µM (active) and 1.12 µM (active) in [15]. The AC50 in [16] was 24.8 µM (active).
As for `O=C(O)C(F)(F)C(F)(F)C(F)(F)C(F)(F)C(F)(F)C(F)(F)C(F)(F)F`, the outcome in test [1] is “inactive”; with TIMP1, TIMP1 (gene 7076), “inactive”; in [2], “inactive”; in test [3], “inactive”; in [4] it was “inactive”; in test [6] it was “inactive”. In addition, the compound was called inactive in test [7], in test [17], in test [8], in test [9], in test [10] and in test [11]. In addition, the compound was classed as inactive in test [12], in test [13], in [14], in test [15], in [16] and in test [18]. The AC50 in [3] was 26.1 µM (active); in test [4] it was 12.3 µM (active); in [5], 3.11 µM (active) and 7.73 µM (active); in test [6], 50 µM (active).
